Results from PubChem BioAssay AID1159580 (chemical genetic matrix, 2015).
About 2,000 (36%) of roughly 5,500 compounds were called active. Another 18% or so got no clear call; they are omitted. Cut-off read from the data, not from the text of the source: active = normalized growth mostly below about 0.91 (no sharp cut-off); inconclusive = no clear call, values can overlap the other calls; inactive = mostly above about 0.92. Some of the results follow.

Assay: chemical genetic growth profiling, strain panel (AID 1159580);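 note: tested at 20 µM; growth read once vehicle control cultures reached saturation at 30 °C; 1 = growth at the plate median or of vehicle wells; lower values mean less growth of the strain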
Settings: S. cerevisiae deletion strains, growth OD

Measured: normalized growth

O=C(O)CCCN1C(=O)c2cccc3cccc(c23)C1=O
inactive: locus YAL021C, strain ccr4, stronger effect = lower value 0.983 | locus YAL026C, strain drs2, stronger effect = lower value 1.02 | locus YAL030W, strain snc1, stronger effect = lower value 1.01 | locus YBL061C, strain skt5, stronger effect = lower value 1.01 | locus YBR009C, strain hhf1, stronger effect = lower value 1.02 | locus YBR023C, strain chs3, stronger effect = lower value 1.01 | locus YBR171W, strain sec66, stronger effect = lower value 1.01 | locus YBR231C, strain swc5, stronger effect = lower value 1.01 | locus YBR279W, strain paf1, stronger effect = lower value 1.01 | locus YCL011C, strain gbp2, stronger effect = lower value 1.02 | locus YCL016C, strain dcc1, stronger effect = lower value 1.02 | locus YCL061C, strain MRC1, stronger effect = lower value 1.02 | locus YCL069W, strain vba3, stronger effect = lower value 1.02 | locus YCR088W, strain abp1, stronger effect = lower value 1.02 | locus YDL005C, strain med2, stronger effect = lower value 1 | locus YDL040C, strain nat1, stronger effect = lower value 1 | locus YDR001C, strain nth1, stronger effect = lower value 1.01 | locus YDR069C, strain doa4, stronger effect = lower value 1.02 | locus YDR137W, strain rgp1, stronger effect = lower value 1.01 | locus YDR159W, strain sac3, stronger effect = lower value 1.01 | locus YDR195W, strain ref2 1.05 | locus YDR297W, strain sur2, stronger effect = lower value 1.01 | locus YDR334W, strain swr1, stronger effect = lower value 1.02 | locus YDR335W, strain msn5, stronger effect = lower value 1.01 | locus YDR392W, strain spt3, stronger effect = lower value 0.882 | locus YEL003W, strain gim4, stronger effect = lower value 1.01 | locus YEL037C, strain rad23, stronger effect = lower value 1.01 | locus YEL061C, strain CIN8 (second series), stronger effect = lower value 1.01 | locus YER015W, strain faa2, stronger effect = lower value 1.01 | locus YER016W, strain bim1, stronger effect = lower value 1.02 | locus YER111C, strain swi4, stronger effect = lower value 1.01 | locus YER155C, strain BEM2 (second series), stronger effect = lower value 1 | locus YFR010W, strain ubp6, stronger effect = lower value 1.01 | locus YGL167C, strain pmr1, stronger effect = lower value 1.01 | locus YGL173C, strain kem1, stronger effect = lower value 1.02 | locus YGL227W, strain vid30, stronger effect = lower value 1.02 | locus YGL240W, strain doc1, stronger effect = lower value 1 | locus YGL253W, strain hxk2, stronger effect = lower value 1.02 | locus YHR013C, strain ard1, stronger effect = lower value 0.97 | locus YHR027C, strain rpn1, stronger effect = lower value 1.02 | locus YHR030C, strain SLT2, stronger effect = lower value 1 | locus YHR079C, strain IRE1, stronger effect = lower value 0.998 | locus YHR142W, strain chs7, stronger effect = lower value 0.991 | locus YJL092W, strain hpr5, stronger effect = lower value 1.01 | locus YJL095W, strain BCK1 (second series), stronger effect = lower value 1.01 | locus YJL095W, strain BCK1, stronger effect = lower value 0.998 | locus YJL115W, strain asf1, stronger effect = lower value 1.02 | locus YJL129C, strain trk1, stronger effect = lower value 1.02 | locus YJL154C, strain vps35, stronger effect = lower value 1.01 | locus YJL164C, strain tpk1, stronger effect = lower value 0.992 | locus YJL166W, strain qcr8, stronger effect = lower value 1.01 | locus YJL187C, strain SWE1, stronger effect = lower value 1.01 | locus YJR066W, strain TOR1, stronger effect = lower value 0.963 | locus YKL160W, strain elf1, stronger effect = lower value 0.988 | locus YKR026C, strain gcn3, stronger effect = lower value 1.02 | locus YKR091W, strain srl3, stronger effect = lower value 1.01 | locus YLL001W, strain dnm1, stronger effect = lower value 1.03 | locus YLL026W, stronger effect = lower value 1.01 | locus YLL041C, strain sdh2, stronger effect = lower value 1.01 | locus YLR027C, strain aat2, stronger effect = lower value 1.01 | locus YLR113W, strain HOG1, stronger effect = lower value 1.03 | locus YLR221C, strain rsa3, stronger effect = lower value 0.996 | locus YLR258W, strain gsy2, stronger effect = lower value 1.02 | locus YLR262C, strain YPT6 (second series), stronger effect = lower value 0.983 | locus YLR320W, strain mms22, stronger effect = lower value 0.986 | locus YLR342W, strain FKS1, stronger effect = lower value 1.02 | locus YLR357W, strain rsc2, stronger effect = lower value 1.04 | locus YLR370C, strain arc18, stronger effect = lower value 1.02 | locus YLR384C, strain iki3, stronger effect = lower value 1.01 | locus YML120C, strain ndi1, stronger effect = lower value 1 | locus YMR058W, strain fet3, stronger effect = lower value 1.02 | locus YMR125W, strain sto1, stronger effect = lower value 1.03 | locus YMR129W, stronger effect = lower value 1.02 | locus YMR205C, strain PFK2, stronger effect = lower value 1.03 | locus YMR231W, strain pep5, stronger effect = lower value 1.01 | locus YNL071W, strain lat1, stronger effect = lower value 0.994 | locus YNL183C, strain NPR1, stronger effect = lower value 0.931 | locus YNL209W, strain ssb2, stronger effect = lower value 1.01 | locus YNL248C, strain rpa49, stronger effect = lower value 0.98 | locus YNL322C, strain KRE1 (second series), stronger effect = lower value 1.02 | locus YNR049C, strain mso1, stronger effect = lower value 1.01 | locus YOR001W, strain rrp6, stronger effect = lower value 0.976 | locus YOR070C, strain gyp1, stronger effect = lower value 1.01 | locus YOR080W, strain dia2, stronger effect = lower value 1.02 | locus YOR083W, strain WHI5, stronger effect = lower value 0.995 | locus YOR106W, strain vam3, stronger effect = lower value 1.01 | locus YOR231W, strain MKK1, stronger effect = lower value 1.02 | locus YOR265W, strain rbl2, stronger effect = lower value 1.01 | locus YOR270C, strain vph1, stronger effect = lower value 0.999 | locus YOR290C, strain snf2, stronger effect = lower value 1 | locus YPL051W, strain arl3, stronger effect = lower value 0.982 | locus YPL078C, strain atp4, stronger effect = lower value 0.997 | locus YPL106C, strain sse1, stronger effect = lower value 1.01 | locus YPL240C, strain hsp82, stronger effect = lower value 1.02 | locus YPL256C, strain CLN2, stronger effect = lower value 1.03
